Assay [1] deals with Peroxisome proliferator-activated receptor gamma (Homo sapiens) (UniProt P37231). As to the kind of experiment: OT_PPARg_PPARgSRC1_0480: Odyssey Thera (OT) 8-hour Protein-Complementation Assay for Peroxisome Proliferator-activated Receptor Gamma / SRC-1 Co-activator (AID 2283387; active = hit-call score of the fitted dose curve at least 0.9, where 1 is the maximum;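 also: nuclear to cytoplasmic split Venus YFP fluorescence ratio reporting PPARg SRC-1 interaction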). An outline of the steps: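 Protein-fragment complementation of split Venus YFP reports PPARg/SRC-1 interaction in HEK293T (transfected 48 h before treatment), exposed 8 h. Readout: N/C fluorescence ratio at 488 nm from imaging, Draq5 for segmentation, positive fit relative to DMSO.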

Assay [2] shares this target. As to the kind of experiment: OT_PPARg_PPARgSRC1_1440: Odyssey Thera (OT) 24-hour Protein-Complementation Assay for Peroxisome Proliferator-activated Receptor Gamma/ SRC-1 Co-activator (AID 2283388; active = hit-call score of the fitted dose curve at least 0.9, where 1 is the maximum;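 also: nuclear to cytoplasmic ratio of reconstituted Venus YFP fluorescence in fixed imaged cells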). A digest of the protocol: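 Cells carrying the PPARg/SRC-1 fragment-complementation reporter receive compound for 24 hours, are fixed and counterstained with Draq5, then imaged. Increased nuclear relative to cytoplasmic YFP fluorescence above DMSO baseline indicates binding activity.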

Read-out in assay [3]: Fatty acid synthase (Homo sapiens) (UniProt P49327)
The assay is described as follows: LTEA_HepaRG_FASN: Life Technologies and Expression Analysis (LTEA) Assay for Fatty Acid Synthase (FASN) using HepaRG (AID 2283448).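 As to AC50: differentiated human HepaRG liver cells in serum-free induction medium.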 Conditions: mRNA level, 48 h; actives raise or lower the signal. An outline of the steps:
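FASN transcript measured by TaqMan qRT-PCR, normalised to three housekeeping genes, after 48 h chemical exposure of HepaRG cells. Eight-point half-log series from 100 uM in 0.5% DMSO, duplicates; gain or loss fitted against vehicle.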

Read-out in assay [4]: Cyclin Dependent Kinase Inhibitor 1A (CDKN1A), CDKN1A (gene 1026)
As to the kind of experiment: LTEA_HepaRG_CDKN1A: Life Technologies and Expression Analysis (LTEA) Assay for Cyclin Dependent Kinase Inhibitor 1A (CDKN1A) using HepaRG (AID 2283450). The note with it: mRNA level, 48 h; actives raise or lower the signal. An outline of the steps: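 Gain or loss of CDKN1A transcript is scored by bidirectional fitting against 0.5% DMSO vehicle. Human HepaRG cultures receive chemicals for 48 h across an 8-point series peaking at 100 uM; expression comes from qRT-PCR.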

Read-out in assay [5]: Cyclin D1 (CCND1), CCND1 (gene 595)
The assay is described as follows: LTEA_HepaRG_CCND1: Life Technologies and Expression Analysis (LTEA) Assay for Cyclin D1 (CCND1) using HepaRG (AID 2283451).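 As to AC50: differentiated human HepaRG liver cells in serum-free induction medium; TaqMan qRT-PCR transcript level normalised to ACTB GAPDH and POLR2A housekeeping genes.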 The note with it: mRNA level, 48 h; actives raise or lower the signal. A digest of the protocol: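 Expression change is measured by qRT-PCR in HepaRG cells after 48 h treatment across eight concentrations topping at 100 uM, with duplicate wells and DMSO (0.5%) serving as baseline for bidirectional fitting.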

Read-out in assay [6]: catalase (CAT), CAT (gene 847)
As to the kind of experiment: LTEA_HepaRG_CAT: Life Technologies and Expression Analysis (LTEA) Assay for catalase (CAT) using HepaRG (AID 2283452). The note with it: mRNA level, 48 h; actives raise or lower the signal. An outline of the steps:
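HepaRG cells in serum-free induction medium, 0.5% DMSO vehicle, exposed 48 h in duplicate over 8 half-log concentrations from 100 uM. CAT mRNA measured by qRT-PCR, normalized to ACTB, GAPDH, POLR2A; bidirectional fit versus DMSO.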

Read-out in assay [7]: flavin-containing dimethylaniline monooxygenases 3 (FMO3), FMO3 (gene 2328)
The assay is described as follows: LTEA_HepaRG_FMO3: Life Technologies and Expression Analysis (LTEA) Assay for flavin-containing dimethylaniline monooxygenases 3 (FMO3) using HepaRG (AID 2283453).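 As to AC50: differentiated human HepaRG liver cells in serum-free induction medium; FMO3 transcript by TaqMan qRT-PCR normalized to ACTB GAPDH and POLR2A.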 The note with it: mRNA level, 48 h; actives raise or lower the signal. A digest of the protocol: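 FMO3 transcript quantified by TaqMan qRT-PCR against three housekeeping genes after 48 h chemical exposure of HepaRG cells. Eight-point half-log series, top 100 uM, 0.5% DMSO vehicle; phenobarbital 1mM induction control; up- or down-regulation fitted.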

Read-out in assay [8]: Tumor necrosis factor receptor superfamily member 6 (Homo sapiens) (UniProt P25445)
As to the kind of experiment: LTEA_HepaRG_FAS: Life Technologies and Expression Analysis (LTEA) Assay for Fas cell surface death receptor (FAS) using HepaRG (AID 2283447). The note with it: mRNA level, 48 h; actives raise or lower the signal. An outline of the steps: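 Differentiated HepaRG cells in serum-free induction medium were exposed 48 h to 8 half-log concentrations up to 100 uM in 0.5% DMSO, in duplicate. FAS mRNA was measured by qRT-PCR normalised to ACTB, GAPDH and POLR2A; bidirectional fit versus DMSO.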

Read-out in assay [9]: Cyclin D2 (CCND2), CCND2 (gene 894)
The assay is described as follows: LTEA_HepaRG_CCND2: Life Technologies and Expression Analysis (LTEA) Assay for Cyclin D2 (CCND2) using HepaRG (AID 2283449).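 Also: CCND2 transcript measured by TaqMan qRT-PCR and normalised to three housekeeping genes.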 Conditions: mRNA level, 48 h; actives raise or lower the signal. An outline of the steps: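 HepaRG, 48 h dosing, 8-pt half-log curve from 100 uM, 0.5% DMSO; duplicate wells. Readout: CCND2 transcript by microfluidic qRT-PCR, housekeeping-normalised; bidirectional fit vs DMSO baseline.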

Assay [10] has as its target Retinoic acid receptor RXR-alpha (Homo sapiens) (UniProt P19793). The assay is described as follows: OT_NURR1_NURR1RXRa_1440: Odyssey Thera (OT) 24-hour HEK293T Protein Complementation Assay for Nurr1/retinoid X receptor (RXR) (AID 2283386; active = hit-call score of the fitted dose curve at least 0.9, where 1 is the maximum). A digest of the protocol: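 Gain in fluorescence, fitted relative to DMSO, reflects Nurr1–RXRα association in HEK293T cells after 24 h dosing. Bait and prey are each linked to a reporter-protein fragment that reassembles on interaction.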

Assay [11] has the same target. The assay is described as follows: OT_NURR1_NURR1RXRa_0480: Odyssey Thera (OT) 8-hour HEK293T Protein Complementation Assay for Nurr1/retinoid X receptor (RXR) (AID 2283385; active = hit-call score of the fitted dose curve at least 0.9, where 1 is the maximum). A digest of the protocol: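 Interaction of Nurr1 with RXRα read as reconstituted reporter fluorescence in a HEK293T fragment-complementation system, 8 h post-treatment; increase over DMSO baseline analysed.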

Assay [12] is described as follows: CEETOX_H295R_11DCORT: CeeTox H295R High-throughput Steroidogenesis Assay for 11-Deoxycortisol (11DCORT) (AID 2283432).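 Also: 11-deoxycortisol secreted into the medium measured by LC-MS/MS.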 The note with it: actives raise or lower the signal. An outline of the steps:
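Human adrenal H295R cells were prestimulated with 10 uM forskolin for 48 h, then exposed to test chemical (0.1% DMSO final) for 48 h. Medium 11-deoxycortisol was quantified by MTBE extraction and HPLC-MS/MS; bidirectional fitting relative to DMSO.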

Assay [13] is described as follows: CEETOX_H295R_OHPREG: CeeTox H295R High-throughput Steroidogenesis Assay for OH-Pregnenolone (OHPREG) (AID 2283434). Conditions: actives raise or lower the signal. A digest of the protocol: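 H295R, 10 uM forskolin pre-stim 48 h; test chemical 48 h, 0.1% DMSO final. MTBE extraction, reverse-phase C18 HPLC-ESI+ MS/MS of medium. Gain/loss vs DMSO; viability by MTT in same wells.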

The nature of assay [14]: CEETOX_H295R_CORTIC: CeeTox H295R High-throughput Steroidogenesis Assay for Corticosterone (CORTIC) (AID 2283437).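 Also: corticosterone secreted into medium quantified by mass spectrometry.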 The note with it: actives raise or lower the signal. A digest of the protocol:
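48 h forskolin (10 uM) prestim, then 48 h chemical exposure, final DMSO 0.1%. Readout: corticosterone in medium by LC-MS/MS after MTBE extraction. Gain/loss fit vs DMSO; MTT viability in same wells.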

Assay [15] in a line: CEETOX_H295R_CORTISOL: CeeTox H295R High-throughput Steroidogenesis Assay for Cortisol (AID 2283438). Conditions: actives raise or lower the signal. A digest of the protocol: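 Cortisol measured by HPLC-MS/MS after MTBE extraction of medium from H295R cells exposed 48 h to chemical (0.1% DMSO), following 48 h prestimulation with 10 uM forskolin. Viability assessed by MTT in the same wells.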

A short description of assay [16]: CEETOX_H295R_DOC: CeeTox H295R High-throughput Steroidogenesis Assay for DOC (AID 2283439). The note with it: actives raise or lower the signal. An outline of the steps: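 11-Deoxycorticosterone quantified in medium by MTBE extraction and HPLC-MS/MS after 48 h chemical exposure (0.1% DMSO) of forskolin-primed (10 uM, 48 h) H295R cells. Same-well MTT viability; data fitted bidirectionally against DMSO.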

Assay [17] can be described thus: CEETOX_H295R_ESTRADIOL: CeeTox H295R High-throughput Steroidogenesis Assay for Estradiol (AID 2283440).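 Also: estradiol secreted into medium quantified by LC-MS/MS after dansyl derivatisation.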 Conditions: actives raise or lower the signal. A digest of the protocol:
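Readout is estradiol in conditioned medium, quantified by reverse-phase HPLC-MS/MS against a 7-point standard curve. Cells: H295R, forskolin-stimulated, then dosed 48 h in 0.1% DMSO; activity fitted in both directions relative to DMSO.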

The nature of assay [18]: CEETOX_H295R_ESTRONE: CeeTox H295R High-throughput Steroidogenesis Assay for Estrone (AID 2283441). The note with it: actives raise or lower the signal. A digest of the protocol: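 Estrone secreted into medium quantified by LC-MS/MS after dansyl chloride derivatization, following 48 h chemical exposure (0.1% DMSO final) of forskolin-prestimulated (10 uM, 48 h) H295R cells; gain or loss fitted against DMSO; MTT viability in same wells.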

The nature of assay [19]: CEETOX_H295R_PROG: CeeTox H295R High-throughput Steroidogenesis Assay for Progesterone (PROG) (AID 2283442).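 Also: human H295R adrenal cells primed with 10 µM forskolin before dosing.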 The note with it: actives raise or lower the signal. An outline of the steps:
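Measured analyte is progesterone secreted by H295R cells at 48 h of chemical treatment, following 10 uM forskolin priming. Quantitation used HPLC-MS/MS against a 7-point standard curve; cytotoxicity was checked by MTT absorbance.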

The source of these data is PubChem BioAssay (EPA / NIEHS).

Inconclusive results are not listed. Calls of active or inactive are those of the source. The calls were made as follows, unless noted: active = hit-call score of the fitted dose curve at least 0.9, where 1 is the maximum; inactive = score below 0.9.

Chain of Peroxisome proliferator-activated receptor gamma (Homo sapiens) (P37231 whole entry, looked up, the tested form may be a part): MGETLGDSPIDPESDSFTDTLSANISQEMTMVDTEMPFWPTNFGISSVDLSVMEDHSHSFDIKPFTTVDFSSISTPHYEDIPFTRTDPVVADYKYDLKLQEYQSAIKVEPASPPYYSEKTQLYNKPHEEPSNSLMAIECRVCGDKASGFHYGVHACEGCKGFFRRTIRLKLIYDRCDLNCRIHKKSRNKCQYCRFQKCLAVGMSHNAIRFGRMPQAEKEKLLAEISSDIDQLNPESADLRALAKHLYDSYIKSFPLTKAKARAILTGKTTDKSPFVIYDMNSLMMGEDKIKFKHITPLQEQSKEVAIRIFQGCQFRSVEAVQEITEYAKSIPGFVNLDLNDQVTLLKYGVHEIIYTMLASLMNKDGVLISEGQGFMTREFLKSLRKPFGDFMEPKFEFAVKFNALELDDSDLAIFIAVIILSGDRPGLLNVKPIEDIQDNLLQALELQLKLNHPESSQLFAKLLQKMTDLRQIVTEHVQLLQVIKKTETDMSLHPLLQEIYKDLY
Chain of Retinoic acid receptor RXR-alpha (Homo sapiens) (P19793 whole entry, looked up, the tested form may be a part): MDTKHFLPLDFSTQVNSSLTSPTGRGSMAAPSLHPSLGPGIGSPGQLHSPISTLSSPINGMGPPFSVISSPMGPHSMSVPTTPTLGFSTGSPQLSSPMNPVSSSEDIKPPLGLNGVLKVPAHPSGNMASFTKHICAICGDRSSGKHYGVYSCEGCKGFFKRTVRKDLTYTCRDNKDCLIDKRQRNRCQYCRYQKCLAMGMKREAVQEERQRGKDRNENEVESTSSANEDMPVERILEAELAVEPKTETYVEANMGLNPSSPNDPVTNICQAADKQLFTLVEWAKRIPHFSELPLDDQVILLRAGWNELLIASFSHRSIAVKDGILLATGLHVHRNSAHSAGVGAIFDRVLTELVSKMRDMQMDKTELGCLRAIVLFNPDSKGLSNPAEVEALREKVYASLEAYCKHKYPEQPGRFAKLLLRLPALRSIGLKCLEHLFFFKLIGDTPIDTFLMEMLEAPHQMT
Chain of Fatty acid synthase (Homo sapiens) (P49327 whole entry, looked up): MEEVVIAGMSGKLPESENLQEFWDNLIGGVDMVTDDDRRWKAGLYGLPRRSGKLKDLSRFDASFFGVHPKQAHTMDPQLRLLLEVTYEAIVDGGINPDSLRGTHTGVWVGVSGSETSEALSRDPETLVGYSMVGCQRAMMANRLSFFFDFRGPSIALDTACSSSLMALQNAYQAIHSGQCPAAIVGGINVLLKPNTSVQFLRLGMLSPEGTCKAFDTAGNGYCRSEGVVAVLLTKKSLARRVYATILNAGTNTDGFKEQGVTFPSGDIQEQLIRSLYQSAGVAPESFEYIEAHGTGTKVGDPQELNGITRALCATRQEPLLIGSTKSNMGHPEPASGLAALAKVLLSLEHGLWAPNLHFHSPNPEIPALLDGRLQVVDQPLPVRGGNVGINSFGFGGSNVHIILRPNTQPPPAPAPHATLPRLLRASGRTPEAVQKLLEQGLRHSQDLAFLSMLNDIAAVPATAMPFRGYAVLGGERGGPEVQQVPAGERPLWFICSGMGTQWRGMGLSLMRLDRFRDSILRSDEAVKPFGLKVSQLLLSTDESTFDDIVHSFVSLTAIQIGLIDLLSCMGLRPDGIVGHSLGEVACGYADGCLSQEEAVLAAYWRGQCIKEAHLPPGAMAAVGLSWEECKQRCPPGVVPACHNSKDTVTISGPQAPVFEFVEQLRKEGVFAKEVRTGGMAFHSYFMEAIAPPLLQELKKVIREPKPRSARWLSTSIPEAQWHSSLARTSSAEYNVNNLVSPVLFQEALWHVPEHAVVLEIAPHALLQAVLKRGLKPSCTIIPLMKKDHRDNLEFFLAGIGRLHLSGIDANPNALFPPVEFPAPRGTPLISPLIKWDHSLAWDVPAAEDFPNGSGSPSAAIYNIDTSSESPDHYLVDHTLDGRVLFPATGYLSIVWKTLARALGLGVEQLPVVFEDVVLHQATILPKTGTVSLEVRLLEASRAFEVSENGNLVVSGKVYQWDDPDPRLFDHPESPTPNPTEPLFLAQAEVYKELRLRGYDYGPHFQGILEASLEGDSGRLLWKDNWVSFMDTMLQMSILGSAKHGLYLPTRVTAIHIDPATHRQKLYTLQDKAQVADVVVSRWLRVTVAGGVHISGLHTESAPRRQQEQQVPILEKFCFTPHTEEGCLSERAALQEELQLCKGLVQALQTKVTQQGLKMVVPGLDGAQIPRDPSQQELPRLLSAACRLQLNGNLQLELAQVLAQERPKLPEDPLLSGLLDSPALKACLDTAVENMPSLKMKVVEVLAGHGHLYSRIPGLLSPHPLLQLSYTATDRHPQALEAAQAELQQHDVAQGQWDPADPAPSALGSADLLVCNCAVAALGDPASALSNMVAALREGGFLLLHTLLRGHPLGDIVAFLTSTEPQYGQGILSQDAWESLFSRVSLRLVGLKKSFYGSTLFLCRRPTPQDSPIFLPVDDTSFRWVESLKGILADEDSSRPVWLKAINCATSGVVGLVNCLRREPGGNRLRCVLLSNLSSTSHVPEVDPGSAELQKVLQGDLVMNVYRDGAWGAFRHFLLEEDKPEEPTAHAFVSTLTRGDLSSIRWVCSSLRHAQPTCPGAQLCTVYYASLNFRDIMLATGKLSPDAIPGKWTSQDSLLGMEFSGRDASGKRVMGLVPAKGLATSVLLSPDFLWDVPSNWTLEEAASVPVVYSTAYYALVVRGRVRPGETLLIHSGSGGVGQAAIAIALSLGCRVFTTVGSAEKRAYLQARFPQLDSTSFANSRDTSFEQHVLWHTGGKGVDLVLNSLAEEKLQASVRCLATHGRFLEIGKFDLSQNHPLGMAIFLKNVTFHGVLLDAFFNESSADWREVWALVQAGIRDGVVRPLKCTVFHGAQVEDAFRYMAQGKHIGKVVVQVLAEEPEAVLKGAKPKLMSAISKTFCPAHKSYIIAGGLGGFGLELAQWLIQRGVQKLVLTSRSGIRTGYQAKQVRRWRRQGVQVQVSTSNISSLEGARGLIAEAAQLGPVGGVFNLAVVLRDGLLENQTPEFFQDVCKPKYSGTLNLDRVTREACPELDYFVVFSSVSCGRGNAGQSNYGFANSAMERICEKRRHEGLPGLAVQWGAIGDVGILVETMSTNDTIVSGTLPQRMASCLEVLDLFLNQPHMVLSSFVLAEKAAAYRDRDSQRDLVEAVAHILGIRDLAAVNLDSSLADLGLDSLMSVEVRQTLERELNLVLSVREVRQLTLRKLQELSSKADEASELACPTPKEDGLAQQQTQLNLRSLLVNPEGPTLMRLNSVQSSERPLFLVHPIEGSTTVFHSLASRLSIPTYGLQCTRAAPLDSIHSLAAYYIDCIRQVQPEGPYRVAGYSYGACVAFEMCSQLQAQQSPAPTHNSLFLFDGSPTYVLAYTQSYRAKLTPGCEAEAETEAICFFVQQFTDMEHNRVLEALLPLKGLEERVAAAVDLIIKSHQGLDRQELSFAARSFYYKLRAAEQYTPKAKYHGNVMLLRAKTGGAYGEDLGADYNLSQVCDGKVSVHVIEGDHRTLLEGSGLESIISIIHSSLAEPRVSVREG

On to `CC(C)(C)OOC(=O)c1ccccc1`, for which the compound was called inactive in [1], in assay [2], in [3], in assay [4], in [5] and in assay [6]. Also, the compound was classed as inactive in [7].
A word on the AC50: it is the concentration giving half of the maximal activity seen. In the case of `COc1cc(C=O)cc2c1[C@H](COC(N)=O)[C@]1(OC(C)=O)ON2C[C@H]2[C@@H]1N2C(C)=O`, the compound was called inactive in assay [1], in assay [3] and in [4]. Further, the AC50 in [8] was 88.1 µM (active); in assay [9] it was 29.6 µM (active); in assay [5], 50 µM (active); in [7], 76.5 µM (active).
In the case of `CCCCCCCCOC(=O)c1ccc(C(=O)OCCCCCCCC)c(C(=O)OCCCCCCCC)c1`, the compound was called inactive in assay [10], in assay [1], in assay [3], in [9], in assay [4] and in assay [5]. For the same compound, in assay [7], the compound was classed as inactive.
On to `O=Cc1ccco1`, for which the outcome in [11], in assay [10], in [3], in assay [4], in assay [5] and in assay [6] was inactive. Besides, in assay [7], the compound was called inactive.
For the compound `c1ccc2c(c1)oc1ccccc12`, the compound was classed as inactive in assay [11], in [10], in assay [3], in [4], in [5] and in assay [7].
Regarding `OCCCBr`, the result in assay [1], in assay [2], in assay [3], in [9], in [4] and in assay [5] was inactive. Also, the call in assay [6] and in assay [7] was inactive.
Regarding `Nc1ccc(N=Nc2ccccc2)cc1`, the outcome in [11], in assay [1], in assay [14], in [17] and in assay [18] was inactive. The half-maximal activity concentration (AC50) in assay [12] was 36.7 µM (active); in assay [13], 50 µM (active); in assay [15], 68.7 µM (active); in assay [16], 12.8 µM (active); in assay [19], 75.6 µM (active); in [8] it was 13 µM (active). For the same compound, the AC50 in assay [3] was 21.6 µM (active); in [4], 11.2 µM (active); in assay [5], 28.8 µM (active); in assay [7], 19.1 µM (active).
